# aGal spleen mod: inhibits or activates alpha-galactosidase in human spleen homogenate; P06280; human spleen homogenate, 4MU-alpha-Gal fluorescence, 40 min; Potency, µM (top dose mostly 80 µM), usual class: inhibitors; 0.008% of 240,000 active
#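 Inhibition or activation of alpha-galactosidase in human spleen homogenate is scored by 4-MU fluorescence after 40 min at 37C, pH 5.0, with 1 mM substrate. AC50s come from concentration-response fitted to the Hill equation.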
# aGlu spleen mod: inhibitors or activators of human alpha-glucosidase in spleen homogenate; P10253; human spleen homogenate, 4-MU-alpha-glucoside fluorescence; Potency, µM (top dose mostly 79.9 µM), most hits filed as inhibitors; 0.006% of 240,000 active; AID 2112
#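 Compounds were titrated against alpha-glucosidase in spleen homogenate at pH 5.0, with 1 mM 4-methylumbelliferyl substrate for 40 min at 37 C. Reactions were quenched with pH 10 NaOH/glycine and fluorescence measured.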
# GAA inh: alpha-glucosidase (human) inhibition; P10253; purified human GAA, 4-MU-alpha-glucoside fluorescence; Potency, µM (top dose mostly 76.9 µM), actives largely listed as inhibitors; 0.005% of 200,000 active
#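 Enzyme (4 nM final) mixed with compound (up to 77 uM), then 4-MU-alpha-D-pyranoside (400 uM final) added; 20 min at room temperature, pH 5.0. Reaction stopped at pH 10, fluorescence read, AC50 derived by Hill fit.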
# GAA glycogen: GAA glycogen-cleavage inhibition or activation | 0.38% of 300,000 active | AID 2100 | recombinant GAA, glycogen substrate, Amplex Red glucose oxidase fluorescence | Potency, µM (doses to about 76.4 µM), hits mostly inhibitors;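 further: the screen sought inhibitors and activators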
#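 Recombinant human alpha-glucosidase (4 nM final) hydrolysed bovine liver glycogen (30 ug) for 40 min at 37 C in pH 5.0 citrate/phosphate with 0.01% Tween-20. Released glucose detected by glucose oxidase/Amplex Red, Ex 573/Em 610 nm. Compounds up to 77 uM; AC50 from Hill fits.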
# GLA inh pH 4.5: alpha-galactosidase A (human) inhibition, pH 4.5; P06280; purified enzyme, 4-MU-alpha-Gal fluorescence, pH 4.5; activity change, negative = inhibition, % at 105 µM; 230,000 tested, under 10 active; AID 1467
# Target sequence (P06280 whole entry, looked up): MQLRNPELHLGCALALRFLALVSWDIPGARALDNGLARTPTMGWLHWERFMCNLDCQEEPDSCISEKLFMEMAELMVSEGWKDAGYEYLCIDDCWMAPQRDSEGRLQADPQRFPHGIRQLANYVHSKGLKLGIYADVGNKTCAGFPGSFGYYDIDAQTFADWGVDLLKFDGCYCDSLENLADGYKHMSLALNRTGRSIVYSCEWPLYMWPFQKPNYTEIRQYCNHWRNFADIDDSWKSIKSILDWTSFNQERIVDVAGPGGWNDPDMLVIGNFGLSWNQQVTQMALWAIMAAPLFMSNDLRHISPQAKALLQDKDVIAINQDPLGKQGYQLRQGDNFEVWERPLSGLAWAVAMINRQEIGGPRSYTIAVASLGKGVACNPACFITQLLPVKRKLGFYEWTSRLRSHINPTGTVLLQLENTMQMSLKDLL
# N370S GC mod: inhibitors or activators of N370S glucocerebrosidase for Gaucher disease | P04062 | N370S GC spleen homogenate, 4MU-glucoside fluorescence | Potency, µM (doses to about 59.4 µM), actives largely listed as inhibitors | 0.092% of 330,000 active | AID 2101
# A number is an active result; . = inactive; ? = inconclusive; / = not tested or not shown; ! = not confirmed by another sample; [ ] = remark or other dose. Most compounds without a hit are left out; they make up all but 0.43% or so of the library. The call rests on the fitted dose curve; in most records, active means well fitted curve in the direction sought with a large enough effect; inconclusive means small, poorly fitted or top-dose-only effect, or another doubt; inactive means no such curve, though single readings can be large; an effect the other way counts as inactive or inconclusive.
SMILES,aGal spleen mod,aGlu spleen mod,GAA inh,GAA glycogen,GLA inh pH 4.5,N370S GC mod
N=c1c2c(-c3ccccc3)c(-c3ccccc3)n(Cc3ccco3)c2ncn1CCCn1ccnc1,.,.,.,.,?,3.16µM
Oc1ccccc1N1CCN(c2ncccn2)CC1,.,.,.,7.88µM,.,.
Cc1ccc(N(C)C(=O)N2CCN(S(=O)(=O)c3ccc(C)cc3)CC2)cc1,.,.,?,.,.,.
C=CCc1c(C)nc(-c2ccccc2)nc1Nc1ccc(O)cc1,.,.,.,.,.,14µM
Cc1ccc(C(=O)Nc2ccc3c(c2)OCO3)o1,.,.,.,.,.,.
O=C1c2cc(O)cc(O)c2OC[C@@H]1c1ccc(O)c(O)c1,.,.,/,/,/,.
Cc1ccc(OCCC(=O)N2CCN(c3ccc(O)cc3)CC2)cc1,.,.,/,12.6µM,.,.
CCN1CCCc2cc(CN(CCN3CCOCC3)C(=S)Nc3ccc(OC)c(OC)c3)ccc21,.,.,.,?,.,.
CCOc1ccc(Nc2nc(Cc3nnc(SCC(=O)NCC4CCCO4)n3C)cs2)cc1 (configuration not stated),.,.,.,11.2µM,.,.
CCOC(=O)c1ccc(Nc2cc(C)nc(-c3ccccc3)n2)cc1,/,/,/,.,/,1.41µM
CNc1c(N)c(=O)oc2ccccc12,.,.,.,.,.,.
COc1ccc2nc3oc(C(=O)N(C)c4ccc(Cl)cc4)cc3cc2c1,/,/,/,.,/,/
C/C(=C\C(=O)c1ccccc1)Nc1ccc2c(c1)OCO2,.,.,.,16µM,.,.
O=C(O)C1Cc2c([nH]c3ccccc23)C(c2coc3ccccc3c2=O)N1 (configuration not stated),.,.,/,/,.,.
O=C1OC(N2C(=O)CC[C@H]2C(=O)Nc2ccc3c(c2)OCO3)c2ccccc21 (some centres not stated),/,/,/,32µM,/,.
CC1(C)C([N+](=O)[O-])C(c2ccc(O)cc2)NC(c2ccc(O)cc2)C1[N+](=O)[O-] (configuration not stated),.,.,.,.,.,8.9µM
Cc1cc(C)nc(N/N=C/c2ccccc2)n1,.,.,.,.,/,.
Fc1ccc(Nc2nc(-c3ccoc3)nc3ccccc23)cc1,.,.,/,/,/,16µM
COc1cc(CN(C(=O)COc2ccc(Cl)cc2)c2ccccn2)cc(OC)c1OC,/,/,/,.,/,/
Cc1sc2ncnc(Nc3ccc(O)cc3)c2c1C,.,.,.[15.4 µM],?,.,11.2µM
COc1ccc2c(c1)C(=O)[C@@H](OC(=O)Nc1ccc(C)c(Br)c1)[C@H](c1ccc(OC)c(Br)c1)O2,.,.,/,/,.,.
O=C(O)CCn1cnc2onc(-c3ccccc3Cl)c2c1=O,/,/,/,.,/,/
CCCSCCCNC(=O)CN1C(=O)COc2ccc(S(=O)(=O)N3CCC(C)CC3)cc21,/,/,/,.,/,/
Cc1nn(C(=O)c2ccccc2)c(C)c1Sc1ccc(Cl)cc1,/,/,/,.,/,/
CCOc1ccc(OCC)c(S(=O)(=O)NNC(=O)c2c(C)nc3ccccn23)c1,.,.,.,.,.,.
SMILES,aGal spleen mod,aGlu spleen mod,GAA inh,GAA glycogen,GLA inh pH 4.5,N370S GC mod
Cc1c(N=Cc2ccncc2)c(=O)n(-c2ccccc2)n1C,.,.,.,12.5µM,.,.
Oc1ccc(NC(=S)N=Nc2c(O)[nH]c3ccccc23)cc1,.,.,.,40µM,.,.
C[C@H](NC(=O)[C@@H](Cc1c[nH]c2ccccc12)NC(=O)[C@@H](N)Cc1cnc[nH]1)C(=O)N[C@@H](Cc1c[nH]c2ccccc12)C(=O)N[C@H](Cc1ccccc1)C(=O)N[C@@H](CCCCN)C(N)=O,.,.,/,/,/,.
COc1ccc(-c2nc3ncccn3c2Nc2ccc3c(c2)OCCO3)cc1,.,.,.,?,.,.
c1ccc(Nc2cc(Nc3ccccc3)[nH]n2)cc1,.,.,.,28µM,.,.
Oc1ccccc1N=Cc1c(O)ccc2ccccc12,.,.,.,?,.,.
Oc1ccc(Br)cc1C=Nc1cccn2cc(-c3ccccc3)nc12,.,.,.,?,.,4.5µM
CC(C)C1Nc2c(O)cc(Cl)c([N+](=O)[O-])c2C2C=CCC21 (configuration not stated),.,.,.,14µM,.,.
C/C(=C\C(=O)c1ccc(C)o1)Nc1ccc2c(c1)OCO2,.,.,.,28µM,.,.
CC(=O)C1=C(c2ccccc2)NC(=S)NC1c1ccc(O)c(O)c1 (configuration not stated),.,.,.,3.2µM,.,.
Nc1nc(-c2ccccc2)c(N=Nc2ccc(Cl)cc2)s1,.,.,.,.,.,2.5µM
CCOc1ccc(Nc2oc(-c3ccco3)nc2C#N)cc1,.,.,.,35µM,.,.
CCN1CCCc2cc(CN(CCN3CCOCC3)C(=O)Nc3ccc(C)c(C)c3)ccc21,.,.,.,11µM,.,.
COc1ccc(/C=C/c2nc(C#N)c(N3CCN(c4ccccc4)CC3)o2)cc1OC,/,/,/,.,/,/
CN1c2ccccc2C(C)(C)[C@]12C=Cc1cc(O)ccc1O2,.,.,.,7.88µM,.,.
O=C(CC1SC(=O)N(c2ccccc2)C1=O)Nc1cccc2ccccc12 (configuration not stated),.,.,/,?,.,.
C[C@H](N)C(=O)N[C@@H](CO)C(=O)N[C@H](C(=O)N[C@H](C(=O)N[C@H](C(=O)N[C@@H](CC(N)=O)C(=O)N[C@@H](Cc1ccc(O)cc1)C(=O)N[C@H](C(=O)O)[C@@H](C)O)[C@@H](C)O)[C@@H](C)O)[C@@H](C)O,.,.,/,/,/,.
CCOC(=O)c1c(C)n(C)c2ccc(O)c(CN(C)C)c12,.,.,.,25µM,.,.
CN1c2ccccc2C(C)(C)C12C=Nc1c(ccc3ccccc13)O2 (configuration not stated),.,.,.,.,.,.
CCOc1ccc(NC(=O)CC2SC(=O)N(c3ccccc3)C2=O)cc1 (configuration not stated),.,.,.,20µM,.,.
C=C[C@@]1(C)CC[C@H]2C(=CC[C@@H]3[C@]2(C)CCC[C@@]3(C)C(=O)O)C1,.,.,/,/,/,.
CCOc1ccc(N(CC(=O)Nc2c(C)cccc2C)S(=O)(=O)c2c(C)[nH]c(=O)[nH]c2=O)cc1,.,.,/,.,.,4.5µM
O=C(C1=C[C@H](c2ccc(C(F)(F)F)cc2)C[C@H](OCc2ccc(CO)cc2)O1)N1CCN(Cc2ccc3c(c2)OCO3)CC1,.,.,/,.,.,.
O=C(Nc1ccccc1)OC[C@H](CN1CCCCC1)OC(=O)Nc1ccccc1,.,.,/,/,.,.
Nc1cc(S(=O)(=O)Nc2cc(Cl)ccc2Cl)ccc1N1CCCC1,.,.,/,17.8µM,.,.

# Compound activity as filed in PubChem.
